# In the supplement of paper PMC10338343:
# ± gives the standard deviation. The full ranking holds about 8,200 sequences; the median of “pre-steady-state target cleavage rate” is about 0.024, and the highest 2% start at about 1.3. The full list was thinned out, with the highest values kept by preference.
# Test system: MIWI (PIWIL1) piRISC loaded with L1MC piRNA (30 nt)
# Test: pre-steady-state target cleavage rate (min^-1); MIWI and MILI are mouse PIWI proteins and EfPiwi is from a freshwater sponge; tags in brackets are library labels; higher = faster piRNA-guided slicing of the target
# Conditions: guide: L1MC piRNA 5'p-UAACUAAAUACUAUGCAAGCUGUAGGUCCU
# Experimental: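 Cleave-'n-Seq: a library of target RNAs (target site embedded in constant flanks, ACAGCATTCCGCGTTAGTGATATCCG... 5' flank; DNA-blocked outside the site) at 0.1 nM was incubated with 1 nM active mouse MILI or MIWI piRISC (synthetic 5'-monophosphorylated piRNA guide) with or without 500 nM mouse GTSF1 at 33 °C for 1 min to 16 h. Uncleaved targets were sequenced and normalised to non-target controls, and the pooled three trials were fitted to a burst-and-steady-state model to give the pre-steady-state cleavage rate (min^-1; k3 is constrained to at most 1e-4). Sequence is the target site only; target names encode pairing extent (gX:gY) and contiguous / 1-mismatch / 2-mismatch / bulge geometry. Fits with R² ≤ 0 are excluded.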
# [1] = auxiliary factor: 500 nM mouse GTSF1
# [2] = auxiliary factor: none (no GTSF1)
Sequence,pre-steady-state target cleavage rate [1],pre-steady-state target cleavage rate [2]
AGGACGUUCAGCUUGCAUAGUAUUUAGUUA,1.35 ± 0.063,0.0669 ± 0.01
UCCUGGAACAUGCUUGCAUAGUAUUUAGUUA,0.696 ± 0.028,0.0566 ± 0.011
UCCUGGAACAGCUUGCAAAGUAUUUUCAAA,0.0876 ± 0.018,0.00328 ± 0.002
AGGACCUACAGCUUGAUAGUAUUUAGUUA,1.21 ± 0.082,0.0133 ± 0.0041
UGGACCUACAGCUUGCAUAGUAUUAAGUAA,0.335 ± 0.037,0.0164 ± 0.0052
UCCACCUUGUGCUUGCAUAGUAUUUACAAA,0.0809 ± 0.013,
UCGACCUACAGCCUGCAUAGUAUUUAGUUA,1.41 ± 0.038,0.0857 ± 0.015
UCCUGGUUCAGCUUGCAUAGUAUUUACUUA,0.18 ± 0.041,0.0237 ± 0.0048
UCGACCUACAGCUUGCAUAUAUUUAGUUA,0.489 ± 0.044,
AGGACCUACUGCUUGCAUAGUAUUUAGUAA,0.861 ± 0.077,0.0651 ± 0.012
UGGACCUACACGUUGCAUAGUAUUUACAAA,0.103 ± 0.013,
UCCUGGAUCAGCUUGCAUACUAUUAAGUUA,0.101 ± 0.015,0.00664 ± 0.0024
UCCUGGAUGUGCUUGCAUUGUAUUUAGUAA,0.0234 ± 0.0059,0.00578 ± 0.0023
UCCUGGAUGUCGUGCAUAGUAUUUAGUUA,0.031 ± 0.0083,0.00348 ± 0.0032
UCGACCUACAGCUUGCAAAGUAUUUACAAA,0.33 ± 0.035,0.00465 ± 0.002
UCCUCCUACAGCUUGCAUAAUAUUUAGUUA,0.52 ± 0.03,0.0234 ± 0.0044
UCCCCCUACAGCUUGCAUAGUAUUUAGUUA,1.28 ± 0.039,0.0819 ± 0.014
UGGACCUACAGCUUGCAUAGUAUUUAGCUUA,0.316 ± 0.023,0.0288 ± 0.0059
UCCUGCUACAGCUUGCAUAGUAUUUAGUA,0.422 ± 0.071,0.00464 ± 0.0019
UCCACCUACAGCUUGCAAAGUAUAUAGUUA,0.468 ± 0.045,0.0135 ± 0.0031
AGGACCUACAGCUUGCUAUAGUAUUUAGUUA,0.137 ± 0.037,
UCCUGCUACUGCUUGGAUAGUAUUUAGUUA,0.969 ± 0.077,0.0353 ± 0.0055
UCGACCUACAGGUUGCAUACUAUUUAGUUA,0.273 ± 0.018,0.0207 ± 0.004
UCCUCAUACAGCUUGCAUAGUAUUUAGUUA,1.47 ± 0.054,0.0664 ± 0.01
UGGACCUACAGCUUGUAUAGUAUUUAGUUA,1.77 ± 0.11,0.0563 ± 0.012
UCCACCUACGGCUUGCAUAGUAUUUAGUUA,0.921 ± 0.074,0.0494 ± 0.01

Sequence,pre-steady-state target cleavage rate [1],pre-steady-state target cleavage rate [2]
UGCUCCUACAGCUUGCAUAGUAUUUAGAAA,0.429 ± 0.033,0.00714 ± 0.0022
UCCUGCUUACAGCUUGCAUAGUAUUUAGUUA,1.48 ± 0.13,0.0826 ± 0.02
UCCUCCUACAGCUUGCAUAGUAUUUAGUUU [g2:g26:cont:t1U],1.29 ± 0.04,0.0826 ± 0.02
UCGACCUACAGCUUGCAUAGUAUUUAGUCA,0.947 ± 0.041,0.0656 ± 0.013
UCCUGGAACAGUUGCAUAGUAUUUAGUUA,0.337 ± 0.022,0.00545 ± 0.0021
UGGACCUACAGCUUGCAUAGUUUUUACUUA,0.0927 ± 0.013,0.0125 ± 0.0027
AGCACCUACAGCUUGCAUACUAUUUAGUUA,0.471 ± 0.099,0.00711 ± 0.0024
UCCUCCUACACCUUGCAUAGAAUUUAGUUA,0.341 ± 0.082,0.00682 ± 0.0023
AGCACCUAGAGCUUGCAUAGUAUUUAGUUA,1.47 ± 0.37,0.00468 ± 0.0035
UCGACCUGACAGCUUGCAUAGUAUUUAGUUA,1.25 ± 0.057,0.0632 ± 0.011
UCCUCCUUCUGCUUGCAUAGUAUUUAGUUA,1.18 ± 0.038,0.0546 ± 0.0091
UCCUGCUACAGCUUGCAUGGUAUUUAGUUA,1.2 ± 0.1,0.0413 ± 0.0095
UCCUGGAACAGCUUGCAUAGUAUUUGGUUA,0.781 ± 0.041,0.0538 ± 0.011
UGGACGAACAGCUUGCAUAGUAUUUAGUUA,1.17 ± 0.036,0.0856 ± 0.015
AGGACCUACAGCUUGCAUAGUAAAAACAAA,0.268 ± 0.068,
UCCUGGAUCAGCUUGCAUAGUAUUUAGCUA,0.0164 ± 0.0052,0.00651 ± 0.0022
AAGACCUACAGCUUGCAUAGUAUUUAGUUA,1.69 ± 0.062,0.0921 ± 0.015
UCGACCUACAGCUUGCUUAGUAUAUAGUUA,0.879 ± 0.063,0.0168 ± 0.004
UCCUGGAUGUCGAUGCAUAGUAUUUAGUUA [g2:g17:cont:t1A],0.0169 ± 0.005,
UGGACCUACAAGCUUGCAUAGUAUUUAGUUA,1.03 ± 0.058,0.0528 ± 0.0098
UCCUGGUACAGCUUACAUAGUAUUUAGUUA,0.749 ± 0.056,0.0246 ± 0.0048
UCGACCUUCAGCUUGCAUAGUAUUUAGUAA,1.05 ± 0.065,0.043 ± 0.011
ACGAGCUACAGCUUGCAUAGUAUUUAGUUA,1.54 ± 0.057,0.094 ± 0.016
UCGUCCUACUGCUUGCAUAGUAUUUAGUUA,1.14 ± 0.048,0.0572 ± 0.0094
UCCUCUUACAGCUUGCAUAGUAUUUAGUUA,1.62 ± 0.055,0.061 ± 0.0099
AGGACCUACAGCAUCCAUAGUAUUUAGUUA,0.319 ± 0.053,

Sequence,pre-steady-state target cleavage rate [1],pre-steady-state target cleavage rate [2]
UCCACCUACUGCUUGCAAAGUAUUUAGUUA,0.623 ± 0.025,0.0305 ± 0.0052
UCCACCUACAGCUUGCUUAGUAUAUAGUUA,0.357 ± 0.027,0.0111 ± 0.0025
UCCUGGAACAGCUUGGAUAGUAAUUAGUUA,0.565 ± 0.055,0.0197 ± 0.0059
UCCUCCAACAGCUUGCUUAGUAUUUAGUUA,1.28 ± 0.054,0.0363 ± 0.0081
UGGACCUUCAGCUUGCAUAGUAUUUAGUAA,1.07 ± 0.064,0.0524 ± 0.011
UGCACCUACAGCUUGCAUAGUAUUUUGUUA,0.852 ± 0.083,0.0692 ± 0.015
UCCACGUACAGCUUGCUUAGUAUUUAGUUA,1.31 ± 0.058,0.0408 ± 0.0091
UCCUCGUACAGCUUGCAAAGUAUUUAGUUA,1.32 ± 0.048,0.0595 ± 0.012
AGGACCUAAGCUUGCAUAGUAUUUAGUUA,1.05 ± 0.071,0.0685 ± 0.013
UCCUGGAUGAGCUUGGAUAGUAUUUACUUA,,0.00357 ± 0.0031
AGGUCCUACAGCAUGCAUAGUAUUUAGUUA,1.33 ± 0.062,0.107 ± 0.026
UGGACCUACAGCUUGACAUAGUAUUUAGUUA,0.986 ± 0.1,0.00706 ± 0.0031
UCGACCUACAUGCUUGCAUAGUAUUUAGUUA,0.913 ± 0.037,0.0554 ± 0.012
AGGACCUACAGUUGCAUAGUAUUUAGUUA,0.988 ± 0.07,0.0102 ± 0.0034
AGGACUUACAGCUUGCAUAGUAUUUAGUUA,1.39 ± 0.064,0.0831 ± 0.012
UCCUGGAUGUCGAUGCUUAGUAUUUUGUUA,< 0.0001,
UCGAGGAACAGCUUGCAUAGUAUUUAGUUA,1.02 ± 0.076,0.057 ± 0.011
UGGAGCUACUGCUUGCAUAGUAUUUAGUUA,1.09 ± 0.055,0.0621 ± 0.0085
UCCACCUACAGCUUGCUAUGUAUUUAGAAA,0.00878 ± 0.0045,
UGGACCUACAGCUUGCAUAGUAUAUAGUAA,0.356 ± 0.038,0.012 ± 0.0037
UCCUCCUUCAGCAUGCAUAGUAUUUAGUUA,1.01 ± 0.043,0.0155 ± 0.0034
UCGUCCUACAGCUUGCAUAGUAUUUAGAAA,0.469 ± 0.042,0.00751 ± 0.0029
UCCUGGUACAGCUUGCAUAGUAUUUAGUUA [g2:g24:cont:t1A],0.82 ± 0.041,0.0692 ± 0.013
UCCUCCAACAGCUUGCAUAGUAUUUACUUA,0.267 ± 0.026,0.0243 ± 0.0038
UCGACGUACAGCUUGCUUAGUAUUUAGUUA,1.63 ± 0.09,0.0366 ± 0.0073
